# In PubChem BioAssay (NCI):
# About 83,000 compounds went through this panel and 20% of them were active in at least one assay; those are over-represented in the sample as a whole.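 Method: cells in 96-well plates; compound added at one concentration; 48 h incubation; percent growth measured; values under 10 scored active.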 Unmarked numbers belong to inactive results. Active and inactive are the calls of the source.
# How the values were obtained:
# Assay in all cases: NCI-60 one-dose screen, 48 h (100 = growth as untreated, 0 = no growth, -100 = all killed)
# Conditions in all cases: 10 µM unless noted
# HCT-15 colon = test system: HCT-15 colon
# HT29 colon = test system: HT29 colon
# SNB-75 CNS = test system: SNB-75 CNS
# SNB-19 CNS = test system: SNB-19 CNS
# U251 CNS = test system: U251 CNS
# PC-3 prostate = test system: PC-3 prostate
# SK-MEL-5 melanoma = test system: SK-MEL-5 melanoma
# UACC-62 melanoma = test system: UACC-62 melanoma
# LOX IMVI melanoma = test system: LOX IMVI melanoma
# SK-MEL-28 melanoma = test system: SK-MEL-28 melanoma
# SK-MEL-2 melanoma = test system: SK-MEL-2 melanoma
# SN12C renal = test system: SN12C renal
# UO-31 renal = test system: UO-31 renal
# TK-10 renal = test system: TK-10 renal
# ACHN renal = test system: ACHN renal
# CAKI-1 renal = test system: CAKI-1 renal
# A498 renal = test system: A498 renal
# CCRF-CEM leukemia = test system: CCRF-CEM leukemia
# MOLT-4 leukemia = test system: MOLT-4 leukemia
Structure (SMILES),growth (HCT-15 colon),growth (HT29 colon),growth (SNB-75 CNS),growth (SNB-19 CNS),growth (U251 CNS),growth (PC-3 prostate),growth (SK-MEL-5 melanoma),growth (UACC-62 melanoma),growth (LOX IMVI melanoma),growth (SK-MEL-28 melanoma),growth (SK-MEL-2 melanoma),growth (SN12C renal),growth (UO-31 renal),growth (TK-10 renal),growth (ACHN renal),growth (CAKI-1 renal),growth (A498 renal),growth (CCRF-CEM leukemia),growth (MOLT-4 leukemia)
Clc1ccc(-c2nc(-c3ccco3)cn3ccnc23)cc1,50.1%,40.3%,32%,30.6%,-51.3% (active),60.2%,58%,88%,55.2%,102%,100%,65.7%,7.06% (active),11.9%,8.59% (active),50.2%,36.8%,78.4%,80%
Cc1cccc(NC(=O)c2sc3nc4c(cc3c2N)CCCC4)c1,23.9%,15.4%,34.5%,50.5%,34.4%,26.6%,33.9%,26.5%,40.3%,53%,54.9%,51.8%,54.2%,70.7%,48.9%,40.8%,44.3%,19.4%,33.6%
O=C(CCCn1c(=O)c2sc3ccccc3c2n2nnc(-c3ccccc3)c12)NCCc1cnc[nH]1,-63.1% (active),-94.1% (active),28.2%,-12.3% (active),-51.2% (active),-14% (active),-69.6% (active),-78.5% (active),-16.7% (active),-49.7% (active),-49.2% (active),-78% (active),-79.3% (active),-62.4% (active),-37.9% (active),14.9%,95.6%,42.6%,73.3%
COc1cccc(NC(=O)Cn2cc3c(=O)oc4ccccc4c3n2)c1,109%,105%,64.7%,102%,125%,97.4%,100%,100%,113%,94%,101%,103%,88.5%,111%,116%,95.6%,87.2%,102%,111%
COc1ccc2c(c1)C(=O)/C(=C/c1ccc(O)cc1)O2,52.1%,90.1%,67.5%,89.3%,92.9%,39.6%,87.8%,77.1%,45.5%,92.6%,81.2%,76.8%,-97.4% (active),75.1%,96.4%,71.8%,94.8%,104%,62.8%
COC1=CC(c2ccc[nH]2)=N/C1=C\c1[nH]c(C)c(C(=O)CCCCC(=O)Oc2ccc3c(c2)CCC2C3CC[C@]3(C)[C@@H](O)CC[C@@H]23)c1C (some centres undefined),37.1%,38.7%,62.7%,75.6%,52.6%,42.9%,47.8%,57.9%,1.7% (active),81.3%,70.5%,58.8%,42.7%,96.7%,62.9%,25.7%,38.5%,17.2%,22.8%
C=C1C(=O)O[C@H]2[C@H]1CC/C(Cn1cc(-c3ccsc3)nn1)=C\CC[C@@]1(C)O[C@@H]21,-77.5% (active),-68.5% (active),21.7%,59.8%,4.91% (active),-20.4% (active),-42.1% (active),-55.7% (active),-94.3% (active),-54% (active),-21.5% (active),-18.3% (active),-91.5% (active),-50.6% (active),-90.5% (active),-53.5% (active),-4.99% (active),-24.7% (active),-13.3% (active)
CCC(c1ccc(OC)cc1)C(CC)c1ccc(O)c(CN2CCCC2)c1 (centres undefined),1.62% (active),4.26% (active),71.5%,40.6%,7.11% (active),24.4%,-91.8% (active),-74.1% (active),-79.1% (active),-50.9% (active),-37.6% (active),23.3%,15%,54.5%,39.3%,32.6%,-5.74% (active),19.7%,1.69% (active)
CC(=O)OCC1OC(OCC2OC(OC(C)=O)C(OC(C)=O)C(OC(C)=O)C2OC(C)=O)C(OC(C)=O)C(OC(C)=O)C1OC(C)=O (centres undefined),96.7%,103%,92.8%,100%,92%,93.5%,94.2%,92.2%,95.7%,104%,107%,95.1%,95.4%,106%,94.7%,94.7%,87%,99.6%,104%
CC(=O)C1CCC(C)=CC1=O (centres undefined),99.4%,103%,81.5%,101%,97.4%,96.3%,108%,101%,94%,103%,94.3%,99%,80.3%,97.7%,98.4%,96.5%,87.6%,100%,88.3%
Cc1ccc(C2=NN(c3ccc(S(N)(=O)=O)cc3)C(c3cn(-c4ccccc4)nc3-c3ccccc3)C2)cc1 (centres undefined),74.3%,46.3%,81.6%,87%,77.4%,32.3%,100%,83.5%,91.2%,116%,90%,30.7%,30.2%,84.2%,93%,94.7%,-5.87% (active),40.3%,18.7%
O=S(=O)(NCCNc1cc(-c2cn(-c3ccccc3)nc2-c2ccccc2)ccn1)c1ccc(F)cc1,74.2%,88.3%,77.4%,92.5%,72.7%,47.6%,68.9%,89.4%,78.5%,104%,108%,92.8%,60.7%,114%,93%,66.1%,83.8%,83.4%,70.1%
CCNCc1ccncc1,104%,102%,92.5%,106%,94.9%,85.2%,102%,109%,93.6%,119%,106%,108%,89.8%,99.5%,108%,94%,97.8%,95%,92%
Nc1c(C(=O)Nc2cccc(C(F)(F)F)c2)sc2nc3c(cc12)C(O)CCC3 (centres undefined),36.7%,17.7%,-6.78% (active),86.8%,16.8%,23.4%,25.7%,41.4%,47.8%,49%,30.7%,51.5%,49.9%,54.6%,54.6%,30.1%,-2.02% (active),14.5%,24.7%
CC(C(=O)n1cc(-c2ccccc2)c(-c2ccccc2)c1)c1ccccc1 (centres undefined),112%,107%,92.9%,102%,91.1%,95.9%,99.1%,106%,97.8%,112%,104%,108%,88.6%,98.8%,115%,91.6%,99.8%,103%,102%
COC(=O)C(CC(=O)c1ccc(-c2ccccc2)cc1)c1ccccc1 (centres undefined),31.3%,6.34% (active),72.5%,75.5%,71.1%,64.4%,45.5%,51.3%,44.9%,70.9%,69.4%,64.2%,53.8%,68%,41.3%,44.3%,41.7%,49.4%,47.3%
